Compounds with a hit are over-represented: about 5.6% of the library has one in this group of screens.
ALR H2O2 inh = human ALR oxidase inhibition via reduced H2O2 | P55789 | purified ALR, DTT oxidation, H2O2 HRP-luminol luminescence | inhibition, % (concentration not given with the values) | 290,000 compounds, 3.8% hits | AID 485317;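 active means mean replicate inhibition above about 79%, with every replicate also reaching it, limit read from the data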
Target sequence (P55789 whole entry, looked up): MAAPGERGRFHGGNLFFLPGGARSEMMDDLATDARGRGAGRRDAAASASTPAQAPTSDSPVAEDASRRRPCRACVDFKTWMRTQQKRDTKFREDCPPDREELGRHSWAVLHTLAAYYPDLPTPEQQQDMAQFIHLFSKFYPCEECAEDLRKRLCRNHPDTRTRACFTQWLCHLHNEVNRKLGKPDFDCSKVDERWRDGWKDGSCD
M18AAP inhibitor = blocks P. falciparum M18 aspartyl aminopeptidase | inhibition, % at 7.35 µM | recombinant PfM18AAP, H-Glu-NHMec fluorogenic cleavage | 290,000 compounds, 1.2% hits | AID 1822;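 active means inhibition above the campaign mean inhibition over all tested compounds plus 3 SD, cut at about 28% in these data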
H9c2 protect = myocardial damage modulation in H9c2 cells; H9c2 cardiomyocytes, H2O2 injury protection, ATPLite, 2 h; protection from H2O2 cell death, % at 20 µM; 360,000 compounds, 0.63% hits; AID 588492;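 active means compounds giving at least 50% protection of heart cells from peroxide-induced death in the single-dose screen, raw or plate-pattern-corrected value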
PfG6PD inh = PfG6PD (Plasmodium falciparum) enzyme inhibition; PfGluPho enzyme, NADPH resazurin-diaphorase fluorescence; inhibition, % at 20 µM; 350,000 compounds, 0.78% hits; AID 504690;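 active means inhibition reaching at least a set limit at 20 µM in the primary screen, cut at about 59% in these data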
PHOSPHO1 block = PHOSPHO1 (human) inhibition; 290,000 compounds, 1.1% hits; inhibition, % at 13.3 µM; recombinant PHOSPHO1, absorbance phosphatase assay; in the data active means inhibition above about 60%
Target sequence (Q8TCT1 whole entry, looked up): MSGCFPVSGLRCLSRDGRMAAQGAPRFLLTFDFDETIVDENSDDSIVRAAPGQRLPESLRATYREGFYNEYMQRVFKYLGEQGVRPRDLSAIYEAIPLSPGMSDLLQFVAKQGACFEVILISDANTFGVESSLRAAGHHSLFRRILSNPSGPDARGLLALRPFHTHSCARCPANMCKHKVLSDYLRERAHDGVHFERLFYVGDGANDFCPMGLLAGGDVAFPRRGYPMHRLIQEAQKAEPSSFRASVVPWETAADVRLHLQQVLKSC
Of the large screens only hits and unclear results are named; the others gave an inactive call.

COC(=O)c1ccc(N)c(N=CC2=C(O)CC(C)(C)CC2=O)c1	H9c2 protect 58 (no result: ALR H2O2 inh)
CCCCOc1ccc(N2C(=O)CC(N(O)c3ccccc3)C2=O)cc1 (stereo not given)	none
CCN(CC)c1ccc(C2C(C(=O)OC(C)C)C(=O)CC(C)(O)C2C(=O)OC(C)C)cc1 (stereo not given)	H9c2 protect 75
CSCC[C@H](NC(=O)C1CCN(S(=O)(=O)c2ccccc2)CC1)C(=O)NC1CC1	none
COc1ccccc1NC(=O)c1ccc2c(O)c(S(=O)(=O)c3ccccc3)c(=O)[nH]c2c1	none
CN(c1ccccc1)c1ccc(/C=N/N2CCOCC2)cc1	ALR H2O2 inh 99.1
COc1ccccc1N1CCN(C(=O)CSc2nc3ccccc3nc2N2CCC(C)CC2)CC1	none
Oc1c(Cl)cc(Cl)cc1CNn1cnnc1	none (no result: ALR H2O2 inh)
CC(C)(C)OC(=O)N1CCN(C(=O)c2[nH]cnc2C(=O)Nc2cccc(Cl)c2)CC1	none (no result: M18AAP inhibitor, PHOSPHO1 block)
Cc1ccc(S(=O)(=O)NCC2(c3ccccc3)CCOCC2)cc1	none (no result: ALR H2O2 inh)
CCc1ccc(-c2nc(CS(=O)CC(=O)NCc3ccc4c(c3)OCO4)c(C)o2)cc1 (stereo not given)	ALR H2O2 inh 99
Cc1ccc(S(=O)(=O)Nc2cc(=O)[nH]c(SCc3ccccc3Cl)n2)cc1	ALR H2O2 inh 96
O=C(CSc1nccc(=O)[nH]1)Nc1ccc(Br)c(Cl)c1	ALR H2O2 inh 98.3
N#Cc1c(-c2ccccc2)nc(SCC(=O)NC2CCCCC2)[nH]c1=O	none
CC(C)CCNC(=O)C1CCN(S(=O)(=O)c2ccc3c(c2)CCC(=O)N3)CC1	ALR H2O2 inh 84.5
COc1cc(C(C(=O)NC2CCCC2)N(C(=O)Cc2cccs2)C2CC2)cc(OC)c1OC (stereo not given)	none
S=c1[nH]nc(-c2ccco2)n1/N=C/c1ccc(Cl)cc1	M18AAP inhibitor 30.9 (no result: ALR H2O2 inh)
O=C(N/N=C/c1cn(-c2ccccc2)nc1-c1ccc(F)cc1)c1ccc(Br)o1	none
CCOC(=O)CCc1c(C)c2ccc(O)cc2oc1=O	ALR H2O2 inh 81
COC1(OC)N=C(NC(=O)Nc2ccccc2)C2(C#N)C(c3ccccc3)C12C#N (stereo not given)	ALR H2O2 inh 99
COc1ccc(S(=O)(=O)NC(=O)C2(C)CCN2C(=O)C2(c3ccccc3)CCCC2)cc1 (stereo not given)	none (no result: ALR H2O2 inh, M18AAP inhibitor, PfG6PD inh, PHOSPHO1 block)
Cn1ncc(Cl)c1C(=O)N/N=C/c1ccccn1	H9c2 protect 51
CCN(CC)S(=O)(=O)c1ccc(N2CCOCC2)c(NS(=O)(=O)c2ccc(Cl)s2)c1	none (no result: ALR H2O2 inh, M18AAP inhibitor, PHOSPHO1 block)
O=C(CSC1=NCCS1)Nc1ccc(S(=O)(=O)NC2CCCCC2)cc1	ALR H2O2 inh 98.3
CCC(C(=O)NC1CCCCC1)n1nc(C)c2c(C)n(-c3ccccc3)nc2c1=O (stereo not given)	none
O=C(O)CCn1c(-c2ccccc2)cc2c1CCCC2=O	M18AAP inhibitor 29
CCCCOc1ccc(C(=O)NCC(=O)N(C)Cc2nc3ccccc3c(=O)[nH]2)cc1	H9c2 protect 54 (no result: M18AAP inhibitor, PHOSPHO1 block)
COc1ccc(S(=O)(=O)N(C)c2nc3ccccc3n3c(CC(C)C)nnc23)cc1	none
CCC(=O)N1CCN(c2ccc(NC(=O)c3ccco3)cc2Cl)CC1	none (no result: ALR H2O2 inh, PHOSPHO1 block)
O=C(CSC1=NCCN1)Nc1cccc(C(F)(F)F)c1	ALR H2O2 inh 100
Cc1ccc(-c2cc(C(=O)O)c3ccccc3n2)s1	none
Oc1c(Br)cc(Br)cc1CNc1cccc2cccnc12	M18AAP inhibitor 33
N#CCC(=O)Nc1ccc(C(=O)NNC(=S)NC2CCCCC2)cc1	ALR H2O2 inh 94 (no result: M18AAP inhibitor, PHOSPHO1 block)
Cc1ccccc1OCC(=O)NCC(=O)N/N=C/c1cccc([N+](=O)[O-])c1	none (no result: H9c2 protect, PfG6PD inh)
COc1cnn(-c2ccc(Br)cc2)c(=O)c1SCc1ccccc1	none
COc1ccc(N2CCN(C(C)C(=O)N(C)Cc3ccccc3)CC2)cc1 (stereo not given)	ALR H2O2 inh 96
CC(=O)N1CCC(=NNc2nc3ccccc3[nH]2)CC1	ALR H2O2 inh 100
O=C(CN1CCN(C(=O)C2CCCO2)CC1)Nc1ccc(F)cc1 (stereo not given)	none
COc1ccc(-n2c(COc3ccc(C)cc3)nnc2SCC(N)=O)cc1	PHOSPHO1 block 95
COc1cc(/C=N/O)ccc1Oc1ccc([N+](=O)[O-])cc1[N+](=O)[O-]	none
O=C1[C@@H](Oc2ccccc2)[C@@H](c2cnc3ccccc3c2)N1c1ccccc1	none (no result: ALR H2O2 inh, M18AAP inhibitor, PHOSPHO1 block)
CCn1nc(CC(C)C)cc1C(=O)N1CCCC(Nc2ccc(OC)cc2)C1 (stereo not given)	ALR H2O2 inh 98
CCOC(=O)c1c(C)nc(C)c(C(=O)OCC)c1-c1cccc(N)c1	PHOSPHO1 block 60
O=C(Nc1ccc(Nc2ccccc2)cc1)c1ccccc1	ALR H2O2 inh 90 (no result: M18AAP inhibitor, H9c2 protect, PHOSPHO1 block)
CCN[C@H]1CN(CCCOC)S(=O)(=O)c2sc(S(N)(=O)=O)cc21	none (no result: ALR H2O2 inh, M18AAP inhibitor, PHOSPHO1 block)
CC1CC(C)CN(CCCNC(=O)c2ccc(CNS(=O)(=O)c3ccc(F)cc3)cc2)C1 (stereo not given)	PHOSPHO1 block 75
CCc1ccc2[nH]c(=O)c(CN(Cc3ccco3)S(=O)(=O)c3ccc4c(c3)OCCO4)cc2c1	none
O=C1CC(N2CCN(c3ccccc3)CC2)C(=O)N1CCc1ccccc1 (stereo not given)	ALR H2O2 inh 95
CCc1nc(Nc2ccncc2)c2oc3ccccc3c2n1	none
CCN(CCO)c1ccc(NC(=S)Nc2cccc(S(=O)(=O)N(C)C)c2)cc1	ALR H2O2 inh 99
CN(C)S(=O)(=O)c1ccc(Cl)c(NC(=O)CNC2(C)CCS(=O)(=O)C2)c1 (stereo not given)	none (no result: M18AAP inhibitor, PHOSPHO1 block)
C[C@@H]1CN([C@@H](C)CO)C(=O)c2cc(Br)cnc2O[C@@H]1CN(C)Cc1ccc(Oc2ccccc2)cc1	none (no result: ALR H2O2 inh, M18AAP inhibitor, PHOSPHO1 block)
O=C(O)Cc1sc(-c2ccccc2Cl)nc1-c1ccccc1	ALR H2O2 inh 99
S=C1SCCCN1Cc1ccc(Cl)cc1	none (no result: ALR H2O2 inh, M18AAP inhibitor, PHOSPHO1 block)
CCOc1ccc(S(=O)(=O)N2CCN(C(=O)c3ccc(Cl)c(S(=O)(=O)N4CCOCC4)c3)CC2)cc1	none (no result: ALR H2O2 inh, M18AAP inhibitor, PHOSPHO1 block)
FC(F)(F)c1cc(Oc2ccc(Cl)cc2)nc(-c2ccccn2)n1	PHOSPHO1 block 73
Nc1ccccc1C(=O)NC(=O)Nc1ccc(Oc2ncc(Br)cn2)c(Cl)c1	none (no result: ALR H2O2 inh, M18AAP inhibitor, PHOSPHO1 block)
O=C(Nc1ccc(Nc2ccccc2)cc1)C(Cl)(Cl)Cl	ALR H2O2 inh 95
CCc1ccc(S(=O)(=O)NCCc2cn3cccc(C)c3n2)s1	none
COCC(=O)Nc1ccc(N2CCN(c3ccccc3)CC2)c(F)c1	none
Cn1c(SCC(=O)Nc2ccc3nc(SCC(=O)NC4CC4)sc3c2)nnc1-c1ccccc1	none
COc1cccc(N2CCN(CC(=O)NC(=O)NC3CCCCC3)CC2)c1	none (no result: ALR H2O2 inh, M18AAP inhibitor, PHOSPHO1 block)
COCCn1c(C)cc(C2=NNC(=Nc3ccccc3F)SC2)c1C	PHOSPHO1 block 88 (no result: ALR H2O2 inh)
Cc1cccc(N/C(=N/S(=O)(=O)c2ccccc2)c2ccccc2)n1	none
N#CCCN(C(=O)COC(=O)CCc1nc2ccccc2c(=O)[nH]1)c1ccccc1F	H9c2 protect 58 (no result: ALR H2O2 inh, M18AAP inhibitor, PHOSPHO1 block)
CC(NCC(=O)Nc1ccccc1C(=O)NC1CC1)c1ccco1 (stereo not given)	none (no result: ALR H2O2 inh, M18AAP inhibitor, PHOSPHO1 block)
Cc1[nH]c2ccccc2c1C(C#N)(C#N)C1C(=O)c2ccccc2C1=O	ALR H2O2 inh inconclusive, PfG6PD inh 122
CCCS(=O)(=O)NC(=O)C1(C)CCN(C(=O)c2ccc(OC)c(F)c2)C1 (stereo not given)	none (no result: ALR H2O2 inh, M18AAP inhibitor, PfG6PD inh, PHOSPHO1 block)
Nc1cnc(Nc2ccc(Br)cc2)nc1N	ALR H2O2 inh 96

Assay outcomes as filed in PubChem.
